Results filed as inconclusive are left out. Active and inactive are the calls of the source. The call rests on the fitted dose curve; in most records, active means well fitted cell-killing curve with a large enough effect; inconclusive means small, poorly fitted or top-dose-only effect; inactive means flat fitted curve, though single readings scatter.
Assay: qHTS of pediatric cancer cell lines to identify multiple opportunities for drug repurposing: Primary screen for U-2 OS cells (AID 1347096); further: nearly all actives have a fitted effect of over 50% in size
Conditions: U-2 OS viability, CellTiter-Glo luminescence, 48 h; series mostly up to 46 µM; activity change, negative = cytotoxic: at the top concentration
From the text: Drug repurposing or repositioning has been offered as a strategy for drug development in oncology programs. This approach has special potential for childhood cancers and other rare or orphan diseases, where the expected return on new drug development has been a disincentive to pharmaceuticals.
In this project we exploit the poly-pharmacology of drugs to discover new indications via phenotypic screening of a panel of 19 well-characterized cell lines derived from solid tumors seen in children and adolescents. The goal is to identify approved drugs with previously unrecognized anticancer properties that has the potential to reveal new mechanisms and biological processes involved in carcinogenesis or drug resistance. We employed a titration-based paradigm (quantitative high-throughput screening or qHTS), where all compounds were tested at multiple concentrations for their effect on cell viability. Concentration-response curves (CRCs) were derived directly from the primary screen, and both potency and efficacy values were used to identify compounds with robust bioactivity profiles. We screened the NIH Chemical Genomics Center (NCGC) Pharmaceutical Collection (NPC) and Mechanism Interrogation Plate (MIPE) small molecule collections of approved and investigational compounds against these cell lines; and measured metabolically active cells after 48 hours of compound treatment as a proxy for cell viability.
Assay Submitter: Nathalia J. Martinez, National Center for Advancing Translational Sciences, National Institutes of Health, Rockville, MD, USA; email: natalia.martinez@nih.gov
[1] Shen, M et al. Quantitative high-throughput phenotypic screening of pediatric cancer cell lines identifies multiple opportunities for drug repurposing. Oncotarget 2017 Dec 19;9(4):4758-4772. PMID 29435139.
The cells were obtained from University of North Carolina (UNC), Pediatric Preclinical Testing Program (PPT), and Coriell Institute (CI).
qHTS cell viability assay:
Cells were assayed in growth media at a density of 500-1,000 cells/well. Five microliters of cells were dispensed into 1,536-well, white, solid-bottom, TC-treated plates (Greiner Bio One) using a multidrop dispenser and incubated at 37 degrees C, 5% CO2, under a humidified atmosphere for 5 hours. Twenty-three nanoliters of compounds and controls (neutral control DMSO or positive control bortezomib at final concentration of 2.3 µM) were subsequently transferred by Kalypsys pintool. For primary screens, the MIPE collection was tested at 11-point dilutions (final concentrations range from 0.78 nM to 46 µM) and the NPC collection at 8-point dilutions (final concentrations range from 0.59 nM to 46 µM). Compounds tested in follow-up screens were assayed at 11-point dilutions. Cells were incubated for 48 hours, followed by addition of 3 µL of CellTiter-Glo (Promega). After a 15 min incubation at room temperature, samples were analyzed for luminescence intensity using a ViewLux High-throughput CCD imager equipped with clear filters.
Potency means the concentration at half of the fitted maximal effect.

SMILES	activity change, negative = cytotoxic	Potency
COc1cccc(-c2ccc(NC(=O)C3=C(C(=O)O)CCC3)c(F)c2)c1	1.52% (inactive)	
Cc1ccc(NC(=O)C2(c3ccc4c(c3)OC(F)(F)O4)CC2)nc1-c1cccc(C(=O)O)c1		0.59 µM (active)
CC(C)(O)CCc1ccc(OCc2cc(-c3cccc(OC(F)F)c3)c3ncccc3c2)cc1	3.29% (inactive)	
O=C(O)c1ccc2c(c1)nc(Nc1cccc(Cl)c1)c1ccncc12		18.7 µM (active)
COCCn1c2c([n+](Cc3cnccn3)c1C)C(=O)c1ccccc1C2=O		0.118 µM (active)
CCCNC(=O)Nc1ccc(Oc2ncnc3cc(OC)c(OC)cc23)cc1Cl	-3.76% (inactive)	
O=C(Nc1nc2cccc(-c3ccc(CN4CCS(=O)(=O)CC4)cc3)n2n1)C1CC1	18.7% (inactive)	
CC=CC1=C(C(=O)O)N2C(=O)[C@H](NC(=O)[C@H](N)c3ccc(O)cc3)[C@@H]2SC1	13.7% (inactive)	
C[C@@H](Oc1cc(-n2cnc3ccc(CN4CCN(C)CC4)cc32)sc1C(N)=O)c1ccccc1C(F)(F)F		29.6 µM (active)
CC(C)[C@H](C(=O)Nc1ccc(C(=O)NO)cc1)c1ccccc1		1.18 µM (active)
Cc1cc(N2CCOCC2)cc2[nH]c(-c3c(NC[C@@H](O)c4cccc(Cl)c4)cc[nH]c3=O)nc12		18.7 µM (active)
O=C(c1ccc(Nc2nccc(-c3cc4ccccc4s3)n2)cc1)N1CCC(N2CCCC2)CC1		23.5 µM (active)
COc1ccc(CC2c3cc(OC)c(OC)cc3CC[N+]2(C)CCC(=O)OCCCCCOC(=O)CC[N+]2(C)CCc3cc(OC)c(OC)cc3C2Cc2ccc(OC)c(OC)c2)cc1OC (stereo not given)	3.34% [at 9.22 µM] (inactive)	
COc1cc2c(cc1-c1c(C)noc1C)ncc1[nH]c(=O)n([C@H](C)c3ccccn3)c12		18.7 µM (active)
NC(=O)c1cccc2cn(-c3ccc([C@@H]4CCCNC4)cc3)nc12	20.6% (inactive)	
COc1cc2c(Oc3ccc(-c4cnc(Nc5ccc(F)cc5)n(C)c4=O)cc3F)ccnc2cc1OCCCN1CCOCC1		14.8 µM (active)
Cc1[nH]c2ccccc2c1CCNCc1ccc(C=CC(=O)NO)cc1		0.469 µM (active)
COc1cc2c(Oc3ccc4[nH]c(C)cc4c3F)ncnc2cc1OCCCN1CCCC1	10.6% (inactive)	
C=CC(=O)Nc1cccc(Oc2nc(Nc3ccc(N4CCN(C)CC4)cc3OC)ncc2Cl)c1		23.5 µM (active)
Fc1cc(-c2cccc3ncc(-c4cnn(C5CCNCC5)c4)nc23)cc(F)c1CN1CCOCC1	15.1% (inactive)	

SMILES	activity change, negative = cytotoxic	Potency
CC(C)c1ccccc1Cc1cc(C(=O)Nc2ccc(S(=O)(=O)c3ccccc3C(C)(C)C)cc2)c(O)c(O)c1O	-8.27% (inactive)	
C1Cc2[nH]nc(-c3nn[nH]n3)c2C1	8.3% (inactive)	
CCCCc1nc2cc(C=CC(=O)NO)ccc2n1CCN(CC)CC		0.743 µM (active)
O=C(O)c1ccc2cc(-c3ccc(O)c(C45CC6CC(CC(C6)C4)C5)c3)ccc2c1	11.7% (inactive)	
Cc1cc(Nc2cc(N3CCN(C)CC3)nc(C=Cc3ccccc3)n2)n[nH]1		34 µM (active)
O=C(c1cncc(Br)c1)N1CCC(N2CCCC2)CC1	18.1% (inactive)	
OCc1ccc(-c2ccc(-c3ccc(CO)s3)o2)s1	5.05% (inactive)	
Nc1ccn([C@@H]2CS[C@H](CO)O2)c(=O)n1	0.393% [at 92.7 µM] (inactive)	
CC(=O)Nc1sc2c(c1-c1nc3ccccc3s1)CNC2	-19.8% (inactive)	
COc1cccc(Nc2c(C(N)=O)cnc3c(C)cc(S(=O)(=O)c4cccc(C(=O)N(C)C)c4)cc23)c1	3.24% [at 16.1 µM] (inactive)	
O=C(CCCCCCC(=O)Nc1ccc([C@H]2O[C@@H](CSc3nc(-c4ccccc4)c(-c4ccccc4)o3)C[C@@H](c3ccc(CO)cc3)O2)cc1)NO	15.9% (inactive)	
CCc1c2c(nc3ccc(O)cc13)-c1cc3c(c(=O)n1C2)COC(=O)[C@]3(O)CC	11% (inactive)	
COC(=O)Nc1ccc(-c2nc(N3CCOCC3)c3cnn(C4CCN(Cc5cccnc5)CC4)c3n2)cc1	17.1% (inactive)	
COc1cc2c(NC3CCN(C(C)C)CC3)nc(C3CCCCC3)nc2cc1OCCCN1CCCC1	-21.3% (inactive)	
CN(C1CCc2c(c3ccccc3n2CC(=O)O)C1)S(=O)(=O)c1ccc(F)cc1 (stereo not given)	-10.3% (inactive)	
Cc1ccc(CN2CCNCC2)cc1NC(=O)CNc1ccc(F)c(F)c1	8.76% (inactive)	
Cc1cn(-c2cc(NC(=O)c3ccc(C)c(Nc4nccc(-c5cccnc5)n4)c3)cc(C(F)(F)F)c2)cn1	26.1% (inactive)	
COc1ccc2c(OCc3nnc4ccc(-c5ccccc5)nn34)ccnc2c1	11.8% (inactive)	
CCC[C@H](NC(=O)C(C#N)=Cc1cccc(Br)n1)c1ccccc1	11.1% (inactive)	
CCCn1c(=O)c2[nH]c(-c3cnn(Cc4cccc(C(F)(F)F)c4)c3)nc2n(CC)c1=O	7.67% (inactive)	

Reference: PubChem BioAssay (NCATS)
